# PubChem BioAssay (EPA / NIEHS)
# Records with an inconclusive call do not appear. Activity calls are given as the source filed them. How the source made its calls, unless noted: active means hit-call score of the fitted dose curve at least 0.9, where 1 is the maximum; inconclusive means response in the unintended direction; inactive means score below 0.9.
# Legend:
# [1] = read-out: X-box binding protein 1 (XBP1), XBP1 (gene 7494); test: LTEA_HepaRG_XBP1: Life Technologies and Expression Analysis (LTEA) Assay for X-box binding protein 1 (XBP1) using HepaRG (AID 2283540; active means hit-call score of the fitted dose curve at least 0.9, where 1 is the maximum; inactive means score below 0.9); conditions: mRNA level, 48 h; actives raise or lower the signal
# How it was run: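 XBP1 transcript by qRT-PCR (housekeeping-normalized: ACTB, GAPDH, POLR2A) after 48 h chemical treatment of HepaRG cells, 8-point half-log series topping at 100 uM, vehicle 0.5% DMSO. Gain and loss of signal fitted relative to DMSO.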
# [2] = LTEA_HepaRG_LDH_cytotoxicity: Cytotoxicity Assessment in the Life Technologies and Expression Analysis (LTEA) Assay (AID 2283563);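 on AC50: LDH activity released into spent culture medium as a marker of cell death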
# How it was run: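 LDH release into culture medium read after 48 h chemical treatment of HepaRG cells. Duplicate wells, eight-point half-log series topping at 100 uM, 0.5% DMSO vehicle and baseline.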
# [3] = ATG_XTT_Cytotoxicity: Cytotoxicity Assessment in the Attagene TRANS-FACTORIAL HepG2 Assay (AID 2283584)
# How it was run: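 Viability endpoint from XTT after 24 h chemical exposure of reporter-transfected human HepG2 liver cells; signal loss fitted relative to DMSO negative control.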
# [4] = TOX21_p53_BLA_p2_viability: Viability Assessment in the Tox21 HCT-116 p53 Agonism Beta-lactamase Assay, Phase 2 (AID 2283591);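 further: compound exposure lasted 16 h at 37 °C; actives lower the ATP signal meaning cytotoxicity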
# How it was run: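 Cytotoxicity readout: CellTiter-Glo ATP luminescence, 30 min at room temperature, after the beta-lactamase read. Cells were HCT116 exposed 16 h at 37C to compounds pin-transferred at 217-fold dilution from DMSO stocks.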
# [5] = biological target: Cellular tumor antigen p53 (Homo sapiens) (UniProt P04637); test: TOX21_p53_BLA_p2_ratio: Tox21 HCT-116 p53 Agonism Beta-lactamase Assay, Ratio, Phase 2 (AID 2283592)
# How it was run: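 Read-out is the blue/green (460/530 nm, 405 nm excitation) ratio after 2 h CCF4-AM loading, fitted as gain versus DMSO. Compounds, pinned at 217-fold dilution from DMSO stocks, stayed 16 h on HCT-116 beta-lactamase reporter cells seeded 5 h earlier.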
# [6] = TOX21_p53_BLA_p3_viability: Viability Assessment in the Tox21 HCT-116 p53 Agonism Beta-lactamase Assay, Phase 3 (AID 2283593);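 further: cells exposed to compound for 16 h before reading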
# How it was run: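 Cellular ATP was quantified by CellTiter-Glo luminescence, read after 30 min at room temperature. Beforehand, HCT116 cells (4000/well) received compound 5 h post-seeding, 217-fold diluted from DMSO, then incubated 16 h at 37C.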
# [7] = biological target: Cellular tumor antigen p53 (Homo sapiens) (UniProt P04637); test: TOX21_p53_BLA_p3_ratio: Tox21 HCT-116 p53 Agonism Beta-lactamase Assay, Ratio, Phase 3 (AID 2283596)
# How it was run: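 Cells were seeded at 4000/well, rested 5 h at 37C, then dosed with DMSO compound solutions (217-fold dilution) for 16 h. CCF4-AM substrate was loaded for 2 h at room temperature, and the 460/530 nm emission ratio was fitted for gain of signal versus DMSO.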
# [8] = TOX21_p53_BLA_p4_viability: Viability Assessment in the Tox21 HCT-116 p53 Agonism Beta-lactamase Assay, Phase 4 (AID 2283597);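 further: hits lower the luminescence signal meaning cytotoxicity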
# How it was run: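 Cytotoxicity as reduced cellular ATP (CellTiter-Glo luminescence, 30 min room temperature), measured in the same wells following the CCF4 FRET p53 reading. Human HCT-116 cells received compounds in DMSO (217-fold dilution) for 16 h.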
# [9] = biological target: Cellular tumor antigen p53 (Homo sapiens) (UniProt P04637); test: TOX21_p53_BLA_p5_ratio: Tox21 HCT-116 p53 Agonism Beta-lactamase Assay, Ratio, Phase 5 (AID 2283599)
# How it was run: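 Beta-lactamase reporter ratio (blue 460 nm over green 530 nm, 405 nm excitation) after 2 h CCF4-AM loading, in HCT-116 cells exposed 16 h at 37 C to compounds pinned at 217-fold dilution. Increases relative to DMSO baseline scored.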
# [10] = TOX21_p53_BLA_p5_viability: Viability Assessment in the Tox21 HCT-116 p53 Agonism Beta-lactamase Assay, Phase 5 (AID 2283600)
# How it was run: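 Viability came from CellTiter-Glo ATP luminescence, read after 30 min at room temperature. Before this, HCT-116 p53-bla cells (4000/well) had 16 hours of compound exposure at 37C, with DMSO stocks diluted 217-fold on transfer.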
# [11] = biological target: Cellular tumor antigen p53 (Homo sapiens) (UniProt P04637); test: TOX21_p53_BLA_p4_ratio: Tox21 HCT-116 p53 Agonism Beta-lactamase Assay, Ratio, Phase 4 (AID 2283601)
# How it was run: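 Signal is the blue/green (460nm/530nm) ratio of cleaved versus uncleaved CCF4-AM substrate, read after 2 h substrate loading. Cells were HCT116 carrying the p53-responsive beta-lactamase reporter, dosed 16 h at 37C, 5% CO2; CellTiter-Glo measured in parallel.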
# [12] = Tanguay_ZF_120hpf_MORT_legacy: (Legacy) Oregon State University Tanguay Lab 120 Hour Post-fertilization zebrafish Assay for Mortality (AID 2283633)
# How it was run: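 Static waterborne exposure from 6 to 120 hpf at 28C of single dechorionated wild-type (5D) embryos per well, 0.64% DMSO final. Death recorded present/absent by brightfield at 24 and 120 hpf.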
# [13] = Tanguay_ZF_120hpf_YSE_legacy: (Legacy) Oregon State University Tanguay Lab 120 Hour Post-fertilization zebrafish Assay for Yolk Sac Edema (AID 2283634)
# How it was run: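 Presence or absence of yolk sac edema was recorded at 120 hpf in surviving larvae. These were wild-type Tropical 5D embryos, chorion removed at 4 hpf, held in static exposure at 28C from 6 hpf with 0.64% DMSO vehicle.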
# [14] = Tanguay_ZF_120hpf_AXIS_legacy: (Legacy) Oregon State University Tanguay Lab 120 Hour Post-fertilization zebrafish Assay for Body Axis Malformation (AID 2283635)
# How it was run: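 Binary scoring of axis defects at 120 hpf under brightfield, fitted positive versus DMSO. Tropical 5D embryos, chorion removed by pronase at 4 hpf, were singly exposed in sealed, dark plates at 28C from 6 hpf; DMSO 0.64% final.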
# [15] = Tanguay_ZF_120hpf_EYE_legacy: (Legacy) Oregon State University Tanguay Lab 120 Hour Post-fertilization zebrafish Assay for Eye Malformation (AID 2283636);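 further: binary presence or absence of eye malformation scored by brightfield in 120 hpf larvae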
# How it was run: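 Binary brightfield scoring of eye defects at 120 hpf after static exposure from 6 hpf of single pronase-dechorionated wild-type embryos (28C, 0.64% DMSO). Non-mortality endpoints omitted where embryos died; fit vs DMSO.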
# [16] = Tanguay_ZF_120hpf_SNOU_legacy: (Legacy) Oregon State University Tanguay Lab 120 Hour Post-fertilization zebrafish Assay for Snout Malformation (AID 2283637)
# How it was run: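 Binary snout-malformation call at 120 hpf in wild-type 5D embryos, chorion removed by pronase, under static exposure from 6 hpf at 28C (0.64% DMSO). Embryos dying by 24 or 120 hpf excluded.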
# [17] = Tanguay_ZF_120hpf_OTIC_legacy: (Legacy) Oregon State University Tanguay Lab 120 Hour Post-fertilization zebrafish Assay for Otic Vesicle Malformation (AID 2283639)
# How it was run: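 Wild-type zebrafish larvae, whole-embryo exposure from early stage to 120 hpf at 28C. Binary brightfield scoring of otic vesicle morphology, fitted in the positive direction against the DMSO baseline.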
# [18] = Tanguay_ZF_120hpf_PE_legacy: (Legacy) Oregon State University Tanguay Lab 120 Hour Post-fertilization zebrafish Assay for Pericardial Edema (AID 2283640)
# How it was run: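 Scoring was binary, by brightfield microscopy at 120 hpf, and skipped where mortality occurred. Wild-type embryos were kept under sealed, foil-covered static exposure at 28C in 0.64% (vol/vol) DMSO.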
# [19] = Tanguay_ZF_120hpf_SOMI_legacy: (Legacy) Oregon State University Tanguay Lab 120 Hour Post-fertilization zebrafish Assay for Somite Malformation (AID 2283647)
# How it was run: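 Binary somite-defect scoring at 120 hpf, omitted for embryos that died, in wild-type (Tropical 5D) zebrafish with chorion removed by pronase at 4 hpf; static exposure began 6 hpf, single embryos per well, 28C, 0.64% DMSO; fitted positive versus DMSO.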
# [20] = Tanguay_ZF_120hpf_PFIN_legacy: (Legacy) Oregon State University Tanguay Lab 120 Hour Post-fertilization zebrafish Assay for Pectoral Fin Malformation (AID 2283648);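 further: each larva judged yes or no for fin defect by brightfield with dead larvae skipped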
# How it was run: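 Pectoral fin malformation was recorded as a binary endpoint at 120 hpf in wild-type Tropical 5D larvae, which had been dechorionated and exposed statically from 6 hpf at 28C in 0.64% DMSO. Dead embryos were excluded.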
# Chain of Cellular tumor antigen p53 (Homo sapiens) (P04637 whole entry, looked up): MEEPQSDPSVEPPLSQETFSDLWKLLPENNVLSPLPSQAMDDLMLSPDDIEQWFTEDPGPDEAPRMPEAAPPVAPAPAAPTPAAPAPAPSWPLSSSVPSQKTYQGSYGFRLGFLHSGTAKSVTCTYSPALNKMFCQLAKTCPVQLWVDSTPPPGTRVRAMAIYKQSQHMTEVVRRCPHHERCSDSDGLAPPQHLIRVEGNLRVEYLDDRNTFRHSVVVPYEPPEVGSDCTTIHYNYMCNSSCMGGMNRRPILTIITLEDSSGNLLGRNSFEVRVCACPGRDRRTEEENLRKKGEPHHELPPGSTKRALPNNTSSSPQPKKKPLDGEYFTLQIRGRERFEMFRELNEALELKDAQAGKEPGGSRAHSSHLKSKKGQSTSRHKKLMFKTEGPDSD
smiles,measurement,setting,value
CC12CC1(C)C(=O)N(c1cc(Cl)cc(Cl)c1)C2=O (centres undefined),outcome,[1],inactive
same,outcome,[2],inactive
same,outcome,[3],inactive
same,outcome,[4],inactive
same,outcome,[5],inactive
same,outcome,[6],inactive
same,outcome,[7],inactive
same,outcome,[8],inactive
same,outcome,[9],inactive
same,outcome,[10],inactive
same,outcome,[11],inactive
same,outcome,[12],inactive
same,outcome,[13],inactive
same,outcome,[14],inactive
same,outcome,[15],inactive
same,outcome,[16],inactive
same,outcome,[17],inactive
same,outcome,[18],inactive
same,outcome,[19],inactive
N#CCCO,outcome,[3],inactive
COS(=O)(=O)c1ccc(C)cc1,outcome,[3],inactive
O=C(Nc1ccc2[nH]ccc2c1)c1cc2cc(F)ccc2n1Cc1cccc(F)c1,outcome,[1],inactive
same,AC50,[2],38.3 µM (active)
same,outcome,[6],inactive
same,AC50,[7],86.7 µM (active)
same,AC50,[8],46.1 µM (active)
same,outcome,[10],inactive
same,AC50,[11],42.2 µM (active)
same,outcome,[12],inactive
same,outcome,[13],inactive
same,outcome,[14],inactive
same,outcome,[15],inactive
same,outcome,[16],inactive
same,outcome,[17],inactive
same,outcome,[18],inactive
same,outcome,[19],inactive
same,outcome,[20],inactive
C=CC(=O)OCCCCCC(C)C,outcome,[1],inactive
same,outcome,[2],inactive
same,outcome,[4],inactive
same,outcome,[6],inactive
same,outcome,[7],inactive
same,outcome,[8],inactive
same,outcome,[10],inactive
same,outcome,[11],inactive
same,outcome,[12],inactive
same,outcome,[13],inactive
same,outcome,[14],inactive
same,outcome,[15],inactive
same,outcome,[16],inactive
same,outcome,[17],inactive
same,outcome,[18],inactive
same,outcome,[19],inactive
same,outcome,[20],inactive
